39 molecules from the supplement of paper PMC7156485 can be followed below.

Values joined by “and” are separate entries in the source; they are usually repeats but may differ in a detail not shown here. Equal entries are not always repeated. Structures can show the parent of a compound that is named as a salt.
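Note: TDF is a line of transformed human dermal fibroblasts of mesenchymal origin.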

The assay has as its system HCC1569. The experiment in a line: H1.0 immunofluorescence intensity relative to DMSO (% of DMSO); higher = stronger H1.0 induction, active = 140 or more. The conditions noted are these: concentration: 10 µM; 24 h. Put shortly:
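HCC1569 and TDF cells (800 per well, 384-well plates, RPMI with 10% FBS) were treated with compounds at 10 µM for 24 h at 37 °C, in triplicate. Cells were fixed in 3.7% formaldehyde and stained with a rabbit anti-H1.0 antibody, an AlexaFluor 647 secondary and DAPI; six fields per well were imaged at ×10. H1.0 nuclear intensity or cell number is expressed as percent of the plate DMSO control, taking the median of replicates. HCC1569 values were smoothed for positional effects.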
`CCCN1CCCC2Cc3nc(N)ncc3CC21.Cl.Cl` (centres undefined) [Quinelorane dihydrochloride]: the H1.0 immunofluorescence intensity is 106 (inactive).

On to `CC(=O)c1c(O)c(C)c(O)c(Cc2c(O)c3c(c(C(=O)C=Cc4ccccc4)c2O)OC(C)(C)C=C3)c1O` [Rottlerin], for which the H1.0 immunofluorescence intensity was 104 (inactive).

With `CCCCCCCCCCCCCCCC(=O)OCC(COP(=O)([O-])OCC[N+](C)(C)C)OC(C)=O` (centres undefined), the H1.0 immunofluorescence intensity was 101 (inactive).

With `CC(O)=C(C#N)C(=O)Nc1cc(Br)ccc1Br`, the H1.0 immunofluorescence intensity was 111 (inactive) and 98.6 (inactive).

`COc1ccc(Cc2nccc3cc(OC)c(OC)cc23)cc1OC.Cl` [Papaverine hydrochloride]: the H1.0 immunofluorescence intensity was 126 (inactive).

As to `C=CCc1cc(OC)c2c(c1)OCO2` [Myristicin], the H1.0 immunofluorescence intensity is 81.5 (inactive).

`COc1ccccc1N1CCNCC1.Cl` [1-(2-Methoxyphenyl)piperazine hydrochloride]: the H1.0 immunofluorescence intensity is 98.8 (inactive).

As for `CC(=O)C1=C(O)C2C3c4c[nH]c5cccc(c45)CC3C(C)(C)N2C1=O` (centres undefined) [Cyclopiazonic acid], the H1.0 immunofluorescence intensity was 101 (inactive).

For `NC(CCCCCP(=O)(O)O)C(=O)O` (stereo not drawn) [D(-)-2-Amino-7-phosphonoheptanoic acid], the H1.0 immunofluorescence intensity was 99.2 (inactive).

Regarding `Cc1[nH]c2ccc(O)cc2c1CCN.O=C(O)C=CC(=O)O` [2-Methyl-5-hydroxytryptamine maleate], the H1.0 immunofluorescence intensity was 85.2 (inactive).

On to `CC1(C)CCCC(C)(C)N1[O]`, for which the H1.0 immunofluorescence intensity was 99.1 (inactive).

Turning to `CN1Cc2c(ccc3c2OCO3)C2C(O)Cc3cc4c(cc3C21)OCO4` (single isomer, unassigned; (+)) [(+)-Chelidonine], the H1.0 immunofluorescence intensity is 148 (active).

For `CC1OC(C[N+](C)(C)C)CS1.[I-]` (centres undefined) [OXA-22 iodide], the H1.0 immunofluorescence intensity is 95.2 (inactive).

`C=CCN1CCC23c4c5ccc(O)c4OC2C(=NN=C2CCC4(O)C6Cc7ccc(O)c8c7C4(CCN6CC=C)C2O8)CCC3(O)C1C5` (centres undefined) [Naloxonazine]: the H1.0 immunofluorescence intensity is 117 (inactive).

As to `O=C([O-])Cc1ccccc1.[Na+]` [Sodium Phenylacetate], the H1.0 immunofluorescence intensity was 100 (inactive).

On to `CC1=CC(=O)c2c(O)cccc2C1=O` [Plumbagin], for which the H1.0 immunofluorescence intensity was 326 (active).

Regarding `CCn1cnc2c(Nc3cccc(Cl)c3)nc(NC3CCCCC3N)nc21` (centres undefined), the H1.0 immunofluorescence intensity is 134 (inactive).

On to `O=C1NC(=O)c2c1c1c3ccccc3[nH]c1c1[nH]c3ccccc3c21`, for which the H1.0 immunofluorescence intensity was 127 (inactive).

Turning to `CN(C)C(=O)Oc1cccc([N+](C)(C)C)c1.[Br-]` [Neostigmine bromide], the H1.0 immunofluorescence intensity is 89.4 (inactive).

On to `CC(CCc1ccccc1)NC(C)C(O)c1ccc(O)cc1.Cl` (centres undefined) [Buphenine.HCl], for which the H1.0 immunofluorescence intensity is 115 (inactive).

Regarding `CC1OC(C[N+](C)(C)C)CC1O.[Cl-]` (single isomer, unassigned; (+)) [(+)-Muscarine chloride], the H1.0 immunofluorescence intensity was 83.8 (inactive).

Regarding `Cl.O=C(O)Cc1cnc[nH]1` [Imidazole-4-acetic acid hydrochloride], the H1.0 immunofluorescence intensity is 93.3 (inactive).

As for `C=C(C)C1CNC(C(=O)O)C1CC(=O)O` (centres undefined) [Kainic acid], the H1.0 immunofluorescence intensity was 88.9 (inactive).

Turning to `Cl.Cl.Clc1cccc(N2CCNCC2)c1` [1-(3-Chlorophenyl)piperazine dihydrochloride], the H1.0 immunofluorescence intensity is 100 (inactive).

As to `COc1ccccc1CN[C@H]1C2CCN(CC2)[C@H]1C(c1ccccc1)c1ccccc1`, the H1.0 immunofluorescence intensity is 125 (inactive).

Turning to `Br.CN1CCc2cc(O)cc3c2C1Cc1ccc(O)c(O)c1-3` (stereo not drawn) [R(-)-2,10,11-Trihydroxyaporphine hybrobromide], the H1.0 immunofluorescence intensity was 94.3 (inactive).

In the case of `C[N+]1([O-])C2CC(OC(=O)C(CO)c3ccccc3)CC1C1OC12` (single isomer, unassigned; (-)) [(-)-Scopolamine N-oxide], the H1.0 immunofluorescence intensity was 102 (inactive).

With `CC1=C2C3OC(=O)C(C)C3CCC2(C)C=CC1=O` (centres undefined) [Santonin], the H1.0 immunofluorescence intensity was 92.6 (inactive).

For `CCC1C2CC3C4N(C)c5ccccc5C45CC(C2C5O)N3C1O` (centres undefined) [Ajmaline], the H1.0 immunofluorescence intensity was 93.1 (inactive).

Turning to `CCCN1CC(CSC)CC2c3cccc4[nH]cc(c34)CC21.CS(=O)(=O)O` (centres undefined) [Pergolide mesylate], the H1.0 immunofluorescence intensity is 112 (inactive).

For the molecule `CNc1ccc2oc(CC3OC4(CCC3C)OC(C(C)C(=O)c3ccc[nH]3)C(C)CC4C)nc2c1C(=O)O` (centres undefined), the H1.0 immunofluorescence intensity is 124 (inactive).

For the molecule `S=C(NC1CCCCC1)N1CCC(c2cnc[nH]2)CC1` [Thioperamide maleate], the H1.0 immunofluorescence intensity was 94.7 (inactive).

Consider `CCCCCCC(C)(C)c1ccc(C2CC(O)CCC2CCCO)c(O)c1` (centres undefined), for which the H1.0 immunofluorescence intensity was 93 (inactive).

`CC12CCC(O)CC1CCC1C2CCC2(C)C(C(=O)CO)CCC12` (stereo not drawn) [3-alpha,21-Dihydroxy-5-alpha-pregnan-20-one]: the H1.0 immunofluorescence intensity is 87 (inactive).

For the molecule `COc1ccc2c(c[n+](C)c3c4cc5c(cc4ccc23)OCO5)c1OC.[Cl-]` [Chelerythrine Chloride], the H1.0 immunofluorescence intensity is 123 (inactive).

For the molecule `C=C(C)C1Cc2c(ccc3c2OC2COc4cc(OC)c(OC)cc4C2C3=O)O1` (centres undefined) [Rotenone], the H1.0 immunofluorescence intensity was 178 (active).

As for `CC(C)Oc1cccnc1N(C)C1CCN(Cc2ccc(I)cc2)CC1` [RBI-257 maleate], the H1.0 immunofluorescence intensity is 102 (inactive).

`Clc1cnc(Oc2ccc(Oc3ncc(Cl)cc3Cl)cc2)c(Cl)c1`: the H1.0 immunofluorescence intensity was 99.2 (inactive).

In the case of `NC(=O)COc1c(F)cc(SCCNS(=O)(=O)c2ccccc2)cc1F`, the H1.0 immunofluorescence intensity was 106 (inactive).
